In ChEMBL document CHEMBL3433997, “St. Jude Leishmania screening dataset” (2016) one finds inhibition data, which are given here for 13 compounds.

SMILES strings stand for the structures.

Common to all, as to type: functional
In experiment [1] the target is Solute carrier family 2, facilitated glucose transporter member 1 (Homo sapiens) (UniProt P11166). As to the kind of experiment: ST_JUDE_LEISH: Cytotoxicity at 2uM final concentration against transgenic Leishmania Mexicana promastigotes LmGLUT1 that are glucose transport deficient and complemented with the human glucose transporter GLUT1. Activity is measured by DNA content using SYBR green in vitro.
Sequence of Solute carrier family 2, facilitated glucose transporter member 1 (Homo sapiens) (P11166 whole entry): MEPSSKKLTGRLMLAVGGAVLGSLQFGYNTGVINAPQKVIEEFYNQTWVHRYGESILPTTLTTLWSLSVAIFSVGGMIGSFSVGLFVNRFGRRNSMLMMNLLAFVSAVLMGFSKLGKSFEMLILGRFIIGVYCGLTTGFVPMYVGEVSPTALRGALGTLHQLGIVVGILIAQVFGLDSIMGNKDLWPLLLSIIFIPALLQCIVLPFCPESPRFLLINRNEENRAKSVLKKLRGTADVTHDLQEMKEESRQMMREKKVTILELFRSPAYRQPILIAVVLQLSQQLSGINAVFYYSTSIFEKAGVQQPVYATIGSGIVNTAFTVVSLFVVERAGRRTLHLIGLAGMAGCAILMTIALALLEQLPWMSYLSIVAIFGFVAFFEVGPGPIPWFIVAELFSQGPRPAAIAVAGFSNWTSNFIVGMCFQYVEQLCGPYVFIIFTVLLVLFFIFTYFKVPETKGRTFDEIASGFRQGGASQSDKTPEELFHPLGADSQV

Experiment [2] has as its target Hexose transporter 1 (Plasmodium falciparum) (UniProt O97467). As to the kind of experiment: ST_JUDE_LEISH: Cytotoxicity at 2uM final concentration against transgenic Leishmania Mexicana promastigotes LmPfHT that are glucose transport deficient and complemented with the Plasmodium falciparum hexose transporter. Activity is measured by DNA content using SYBR green in vitro.

For experiment [3], the target named is Glucose transporter (Leishmania mexicana) (UniProt O61059). As to the kind of experiment: ST_JUDE_LEISH: Cytotoxicity at 2uM final concentration against transgenic Leishmania Mexicana promastigotes LmGT2 that are glucose transport deficient and complemented with the L. Mexicana glucose transporter 2. Activity is measured by DNA content using SYBR green in vitro.

As a reminder, the inhibition is the change of the read-out against control, counted positive when it falls. Consider `COc1cccc(C(C)(C)NC[C@@H](O)[C@H](Cc2ccccc2)NC(=O)c2cc(C3CCCC3)cc(N3CCCCS3(=O)=O)c2F)c1`, for which the inhibition stood at 0.16% in experiment [1], 2.15% in experiment [2] and 1.09% in experiment [3].
Turning to `O=C(Nc1ccc(C(F)(F)F)cc1)NC1CCN(CCCCCNC(=O)C2CC2c2ccc(Cl)c(Cl)c2)CC1` (centres undefined), the figures for the inhibition in experiment [1], in experiment [2] and in experiment [3] were -1.45%, -1.93% and -1.98%, respectively.
On the same counts, the results for `CN(C)CCNC(=O)c1ccc(-c2cnc3ccc(NCc4ccc(Cl)c(Cl)c4)nn23)cc1` are -1.43%, -1.29% and 11.1%.
For the compound `O=C(/C=C/c1ccc(C(F)(F)F)cc1)NCCCCCN1CCCN(C(=O)Nc2ccc(F)c(Cl)c2)CC1`, the inhibition in experiment [1] was determined as 1.19%; in experiment [2], 1.85%; in experiment [3], 0.39%.
For `CC(C)(C)OC(=O)NCc1ccc(Nc2nnc(-c3cccc(C(=O)NCCC(c4ccccc4)c4ccccc4)c3)o2)cc1`, the inhibition in experiment [1] worked out at 8.74%; in experiment [2] it was 10.6%; in experiment [3], 7.8%.
As to `Cc1cccc2c(C(=O)NC3CCN(Cc4ccccc4)CC3)cc(-c3cccnc3)nc12`, the inhibition in experiment [1] was 1.6%; in experiment [2], 1.08%; in experiment [3] it was -0.31%.
For `O=C(/C=C/c1ccc(Cl)c(Cl)c1)NCCCCCN1CCC(NC(=O)c2cc(Cl)ccc2F)CC1`, the inhibition in experiment [1] was 2.96%; in experiment [2], 1.12%; in experiment [3] it was -0.02%.
Turning to `N#CC(c1ccc(Cl)cc1)c1ccc2c(C(F)(F)F)cc(C(F)(F)F)nc2n1` (centres undefined), the inhibition in experiment [1] turned out to be 2.34%; in experiment [2], 2.87%; in experiment [3] it was 0.92%.
As to `c1ccc(CCNCc2cccc(-c3ccc(CNc4ccc5ncccc5c4)cc3)c2)cc1`, the inhibition amounted to 4.72% in experiment [1], 3.92% in experiment [2] and 3.8% in experiment [3].
As to `CNc1ccc(CNCc2ccc(-c3ccc(-c4nc5cccc(C)c5[nH]4)cc3)cc2)cc1`, the inhibition in experiment [1] came out at 18.3%; in experiment [2], 15.5%; in experiment [3] it was 7.71%.
As for `CC(C)CSc1cc(C(=O)Nc2cc(Cl)ccc2O)ccn1`, the inhibition is -0.74% in experiment [1], -0.12% in experiment [2] and -2.72% in experiment [3].
On the same counts, the results for `CCOc1ccccc1CNc1nccc(NCCc2cn(C)c3ccccc23)n1` are 7.77%, 3.5% and 2.49%.
The like results for `COc1ccc(OCCCN2CCCCC2)cc1S(=O)(=O)c1ccc(OCc2ccc(C(F)(F)F)cc2)cc1` were, in that order, 2.4%, 0.01% and 2.1%.
